Experimental data as given in PMC4336329 (PLoS ONE, 2015).
Out of some 310,000 compounds screened, about 14,000 (4.5%) showed an effect of 50% or more. Effects have a minus sign here. Many of the other results were omitted from the sample, so strong results are more common in it than they were.

Target: human ether-à-go-go-related gene (hERG) potassium channel (human, UniProt Q12809)
Assay: primary screen, population patch clamp on CHO cells stably expressing hERG; higher = less effect of the substance
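Further: peak tail current of the secondary pulse compared with the same well before compound.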

Sequence of human ether-à-go-go-related gene (hERG) potassium channel (Q12809 whole entry, looked up): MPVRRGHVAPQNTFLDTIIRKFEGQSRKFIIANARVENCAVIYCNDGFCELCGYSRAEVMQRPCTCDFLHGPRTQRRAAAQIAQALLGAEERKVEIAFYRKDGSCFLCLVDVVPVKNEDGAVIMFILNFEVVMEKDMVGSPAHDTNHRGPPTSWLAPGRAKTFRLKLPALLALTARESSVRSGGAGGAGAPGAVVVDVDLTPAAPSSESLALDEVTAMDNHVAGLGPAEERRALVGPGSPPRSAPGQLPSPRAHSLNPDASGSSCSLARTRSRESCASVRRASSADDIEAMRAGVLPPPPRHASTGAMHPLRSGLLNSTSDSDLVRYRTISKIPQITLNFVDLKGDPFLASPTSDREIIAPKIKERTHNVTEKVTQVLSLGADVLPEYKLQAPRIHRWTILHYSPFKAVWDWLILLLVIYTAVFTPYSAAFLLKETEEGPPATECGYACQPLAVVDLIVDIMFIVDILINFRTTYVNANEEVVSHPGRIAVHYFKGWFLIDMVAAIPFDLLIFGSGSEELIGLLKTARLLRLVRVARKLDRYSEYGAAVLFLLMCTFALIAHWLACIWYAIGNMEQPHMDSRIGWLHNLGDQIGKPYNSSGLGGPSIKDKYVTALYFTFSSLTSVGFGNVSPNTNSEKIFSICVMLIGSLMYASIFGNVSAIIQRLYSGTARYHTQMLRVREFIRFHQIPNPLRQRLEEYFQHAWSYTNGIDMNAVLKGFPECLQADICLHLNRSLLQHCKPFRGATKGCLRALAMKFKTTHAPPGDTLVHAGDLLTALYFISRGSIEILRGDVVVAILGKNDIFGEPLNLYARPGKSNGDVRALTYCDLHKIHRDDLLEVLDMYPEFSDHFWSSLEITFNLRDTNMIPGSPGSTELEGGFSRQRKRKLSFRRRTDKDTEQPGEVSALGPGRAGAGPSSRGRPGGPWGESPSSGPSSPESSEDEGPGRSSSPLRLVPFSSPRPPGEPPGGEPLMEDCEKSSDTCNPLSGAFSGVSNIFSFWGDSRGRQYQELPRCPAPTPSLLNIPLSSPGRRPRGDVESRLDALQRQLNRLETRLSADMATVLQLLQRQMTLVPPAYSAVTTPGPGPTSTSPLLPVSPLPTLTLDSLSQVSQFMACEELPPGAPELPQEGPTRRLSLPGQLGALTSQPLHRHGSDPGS

Going from `Cn1c(O)c(C=NCCN2CCN(C(=O)Nc3ccccc3)CC2)c(=O)n(C)c1=O` to `Cc1ccc2nsnc2c1S(=O)(=O)N1CCN(CCc2ccccc2)CC1`, the “hERG current change (%, negative = inhibition) at 10uM” value falls from 13.1% to -42.6%.

First: O=C(Nc1cc(Cl)cc(Cl)c1)C(NCCCO)c1ccccc1 (stereo not shown)
Second: CC(NCC(O)COCc1ccc(Cl)cc1)c1ccccc1.Cl (stereo not shown)
The “hERG current change (%, negative = inhibition) at 10uM” value of the first is higher: 3.1% for the first, -43.1% for the second.

Going from `CC(C)(C)NCC(O)COCc1ccc(Cl)cc1.Cl` (stereo not shown) to `Cl.OC(CNCc1ccccc1)COCc1ccc(Cl)cc1` (stereo not shown), the “hERG current change (%, negative = inhibition) at 10uM” value falls from -24.6% to -50.3%.

Going from `Cc1ccc(CNCc2ccc3c(c2)OCO3)cc1` to `OC(CNCc1ccc2c(c1)OCO2)COc1ccc(F)cc1` (stereo not shown), the “hERG current change (%, negative = inhibition) at 10uM” value falls from -0.503% to -55.7%.

First: CC(CNCc1ccc2c(c1)OCO2)NCc1ccc2c(c1)OCO2 (stereo not shown)
Second: CC(NCc1ccc2c(c1)OCO2)c1ccccc1.Cl (stereo not shown)
The “hERG current change (%, negative = inhibition) at 10uM” value of the first is lower: -54.5% for the first, 10.4% for the second.

Compared with `Cc1ccc(OCCNCC(O)COc2ccccc2)cc1.O=C(O)C(=O)O` (stereo not shown), `CC(=O)CCc1ccc(OCC(O)CNCCOc2ccc(C)cc2)cc1` (stereo not shown) is lower in “hERG current change (%, negative = inhibition) at 10uM” value: -44.2% for the first, -55.9% for the second.

Going from `COc1ccc(CCC(=O)NCCOc2ccc(C)cc2)cc1` to `Cc1ccc(OCC(O)CNCc2ccc(F)cc2)cc1` (stereo not shown), the “hERG current change (%, negative = inhibition) at 10uM” value falls from 2.1% to -40.5%.

First: Cc1ccc(C(OCC(O)CNCc2ccc(F)cc2)c2ccccc2)cc1.O=C(O)C(=O)O (stereo not shown)
Second: O=C(O)C(=O)O.O=C(c1ccccc1)c1ccc(OCC(O)CNCc2ccc(F)cc2)cc1 (stereo not shown)
The “hERG current change (%, negative = inhibition) at 10uM” value of the first is lower: -75.7% for the first, -68.2% for the second.

Compared with `Cc1cc2c(=O)n(CC(=O)N3CCN(c4ccc(F)cc4)CC3)cnc2s1`, `COc1nc2ccccc2nc1N1CCN(c2ccc(F)cc2)CC1` is higher in “hERG current change (%, negative = inhibition) at 10uM” value: -12.4% for the first, 17.5% for the second.

First: CC(C)(C)CC(C)(C)NCC(O)COCCOc1ccc(Br)cc1.Cl (stereo not shown)
Second: CCC(=O)c1ccc(OCC(O)CNCCc2ccc(Cl)cc2)cc1 (stereo not shown)
The “hERG current change (%, negative = inhibition) at 10uM” value of the first is higher: -32.8% for the first, -72.1% for the second.

First: O=C(NCc1ccc(F)cc1)NC(=O)c1ccc(Cl)cc1
Second: O=C(COc1ccc(C(=O)c2ccccc2)cc1)NCc1ccc(F)cc1
The “hERG current change (%, negative = inhibition) at 10uM” value of the first is higher: 8.5% for the first, -6.64% for the second.

Going from `CCOC(=O)C1=CCN(Cc2ccccc2)CC1.Cl` to `CN(Cc1ccccc1)c1cc(Cl)nc(N)n1`, the “hERG current change (%, negative = inhibition) at 10uM” value falls from 12.8% to -1.61%.

First: Nc1nnc(SCCCC(=O)c2ccc(Br)cc2)s1
Second: Brc1ccc(Nc2c3c(nc4ncnn24)CCC3)cc1
The “hERG current change (%, negative = inhibition) at 10uM” value of the first is higher: 26.5% for the first, -21.4% for the second.

Going from `CC(=O)c1cccc(OCC(O)CNCCc2ccc(Cl)cc2)c1` (stereo not shown) to `CCC(=O)c1ccc(OCC(O)CNCc2ccc(F)cc2)cc1` (stereo not shown), the “hERG current change (%, negative = inhibition) at 10uM” value falls from -49% to -52.2%.

Going from `OC(CNCc1ccccc1Cl)COc1ccc(F)cc1` (stereo not shown) to `OC(CNCc1ccc2c(c1)OCO2)COc1ccccc1` (stereo not shown), the “hERG current change (%, negative = inhibition) at 10uM” value rises from -21.3% to -5.74%.

First: COC(=O)c1ccc(CNCC(O)COc2ccc(-c3ccccc3)cc2)cc1 (stereo not shown)
Second: CC(=O)c1ccc(OCC(O)CNCc2ccc3c(c2)OCO3)cc1 (stereo not shown)
The “hERG current change (%, negative = inhibition) at 10uM” value of the first is higher: 13.1% for the first, -26.1% for the second.

First: CCC(=O)c1ccc(OCC(O)CNC2CCCC2)cc1 (stereo not shown)
Second: COc1ccc(CN2C(=NC(=O)CCC3CCCC3)SC3CS(=O)(=O)CC32)cc1 (stereo not shown)
The “hERG current change (%, negative = inhibition) at 10uM” value of the first is lower: 2.52% for the first, 19.7% for the second.

Going from `CCc1nc(C)ccc1OCC(=O)NCCCN(C)C.O=C(O)C(=O)O` to `COc1ccc2nc(/C=N/NC(=O)CCCCCNC(=O)OC(C)(C)C)ccc2c1`, the “hERG current change (%, negative = inhibition) at 10uM” value falls from 4.48% to -0.0758%.

Compared with `Cc1cc(C)cc(NC(=S)Nc2ccccn2)c1`, `Cc1cc(N(C)Cc2ccccc2)nc2cc(O)ccc12` is lower in “hERG current change (%, negative = inhibition) at 10uM” value: -8.14% for the first, -56.4% for the second.

Going from `Cc1ccc(N=Cc2ccc(O)cc2O)cc1F` to `Cc1ccc2nsnc2c1S(=O)(=O)Nc1ccccc1C(=O)O`, the “hERG current change (%, negative = inhibition) at 10uM” value falls from 20.6% to -7.06%.

First: O=C(Cn1c(=O)oc2ccccc21)c1ccccc1
Second: N#Cc1ccccc1NCC(=O)N1CCN(S(=O)(=O)c2ccccc2)CC1
The “hERG current change (%, negative = inhibition) at 10uM” value of the first is lower: -5.11% for the first, -1.49% for the second.

Compared with `CCN1CCN(C(=S)Nc2cccc(C(F)(F)F)c2)CC1`, `FC(F)(F)c1cccc(N2CCN(c3nnnn3-c3ccccc3)CC2)c1` is lower in “hERG current change (%, negative = inhibition) at 10uM” value: -7.79% for the first, -25.3% for the second.

Compared with `CN(C(=O)C(Cl)Cl)C1CC2C=CC1C2` (stereo not shown), `Cc1cccc(NC(=O)CCN2C(=O)C3C4C=CC(C4)C3C2=O)n1` (stereo not shown) is higher in “hERG current change (%, negative = inhibition) at 10uM” value: 5.29% for the first, 5.71% for the second.

Going from `Nc1c(C(=O)CSc2nccn2-c2ccc(Cl)cc2)c(=O)[nH]c(=O)n1C1CC1` to `O=C(COc1ccc(Cl)cc1)N1CCN(S(=O)(=O)c2ccc(Cl)cc2)CC1`, the “hERG current change (%, negative = inhibition) at 10uM” value falls from 17.5% to -11.9%.

Going from `CS(=O)(=O)N1CCC(C(=O)NCc2ccco2)CC1` to `O=C(NCCC1CCCCN1S(=O)(=O)c1ccccc1)C(=O)Nc1ccccc1` (stereo not shown), the “hERG current change (%, negative = inhibition) at 10uM” value falls from 6.1% to -12.3%.

First: COc1ccccc1-c1nnc(SC)n1C
Second: C=CCn1nc2ccccc2c1OC
The “hERG current change (%, negative = inhibition) at 10uM” value of the first is higher: 36.9% for the first, 3.76% for the second.

Compared with `COc1nc2ccccc2nc1N1CCN(C)CC1`, `CC(C)COc1nc2ccccc2nc1N1CCN(C)CC1` is lower in “hERG current change (%, negative = inhibition) at 10uM” value: -23.9% for the first, -72.9% for the second.

Compared with `O=C(COc1ccccc1)N1CCN(S(=O)(=O)c2ccc(Cl)cc2)CC1`, `O=C(COc1ccc(Cl)cc1)N1CCN(S(=O)(=O)c2ccccc2)CC1` is lower in “hERG current change (%, negative = inhibition) at 10uM” value: -2.27% for the first, -54.6% for the second.

Going from `CC(=O)c1ccc(NCC(=O)N2CCN(S(=O)(=O)c3ccccc3)CC2)cc1` to `N#Cc1ccc(NCC(=O)N2CCN(S(=O)(=O)c3ccccc3)CC2)cc1`, the “hERG current change (%, negative = inhibition) at 10uM” value falls from -5.61% to -70.2%.

First: COc1ccc(OCC(=O)N2CCN(S(=O)(=O)c3ccc(Cl)cc3)CC2)cc1
Second: N#Cc1ccc(OCC(=O)N2CCN(S(=O)(=O)c3cccc(Cl)c3)CC2)cc1
The “hERG current change (%, negative = inhibition) at 10uM” value of the first is higher: -22.9% for the first, -71.4% for the second.

First: COc1ccc(CCC(=O)N2CCN(S(=O)(=O)c3cccc(Cl)c3)CC2)cc1
Second: CCCCN1C[C@H](Cc2ccccc2)[C@@H](CC(=O)NCc2ccc(OC)cc2)C1=O
The “hERG current change (%, negative = inhibition) at 10uM” value of the first is higher: -34.8% for the first, -61.8% for the second.

First: COC(=O)Oc1ccc(/C=N/NS(=O)(=O)c2ccccc2)cc1OC
Second: COc1ccc(C(=O)COC(=O)Cc2c[nH]c3ccccc23)c(OC)c1
The “hERG current change (%, negative = inhibition) at 10uM” value of the first is higher: 21.2% for the first, 4.87% for the second.

First: CCC(=Nc1ccccc1N)c1c(O)[nH]c(=O)[nH]c1=O
Second: COC(=O)C1CN(C(=O)COc2cccc(C)c2C)c2ccccc2O1 (stereo not shown)
The “hERG current change (%, negative = inhibition) at 10uM” value of the first is higher: 18.5% for the first, -6.63% for the second.

Going from `COc1ccc(C(=O)C2CCCN(Cc3c(F)ccc(F)c3F)C2)c(OC)c1` (stereo not shown) to `COc1ccc(C(=O)C2CCCN(Cc3c(C)[nH]c4ccccc34)C2)c(OC)c1` (stereo not shown), the “hERG current change (%, negative = inhibition) at 10uM” value falls from -30.9% to -70.1%.

First: COc1ccc(F)cc1C(=O)C1CCCN(Cc2cn(C)c3ccccc23)C1 (stereo not shown)
Second: COc1ccc(F)cc1C(=O)C1CCCN(Cc2c[nH]c3ccccc23)C1 (stereo not shown)
The “hERG current change (%, negative = inhibition) at 10uM” value of the first is higher: -39.5% for the first, -63.8% for the second.

First: COc1ccc(C(=O)C2CCCN(Cc3c[nH]c4ccccc34)C2)c(OC)c1 (stereo not shown)
Second: COc1ccc(F)cc1C(=O)C1CCCN(Cc2c(C)n(C)n(-c3ccccc3)c2=O)C1 (stereo not shown)
The “hERG current change (%, negative = inhibition) at 10uM” value of the first is lower: -70.8% for the first, -11.5% for the second.

Going from `CC1=C(C(=O)OC(C)C)C(c2ccncc2)n2ncnc2N1` (stereo not shown) to `CCOc1ccc(Nc2c3c(nc4ncnn24)CC(C)CC3)cc1` (stereo not shown), the “hERG current change (%, negative = inhibition) at 10uM” value falls from 0.568% to -53.9%.

First: CCOc1nc(Nc2cc(Cl)ccc2OC)nc(OCC)n1
Second: Clc1ccc(Nc2c3c(nc4ncnn24)CCC3)cc1
The “hERG current change (%, negative = inhibition) at 10uM” value of the first is higher: 19.7% for the first, 8.29% for the second.

Compared with `N#Cc1ccccc1CSCCNC(=O)Cc1c(F)cccc1Cl`, `COc1ccc(CNC(=O)C[C@H]2C(=O)N(Cc3ccccc3)C[C@@H]2Cc2ccccc2)cc1` is lower in “hERG current change (%, negative = inhibition) at 10uM” value: 15.8% for the first, 2.76% for the second.

First: CCN(CC)S(=O)(=O)c1ccc2c(c1)nc(CCC(=O)Nc1ccc3c(c1)OCO3)n2CC
Second: CCOc1ccc(N(C)S(=O)(=O)c2cc(-c3cc(C)no3)ccc2C(C)C)cc1
The “hERG current change (%, negative = inhibition) at 10uM” value of the first is lower: -0.447% for the first, 4.4% for the second.

Going from `Cc1ccc2c(c1)nnn2C1CCN(S(=O)(=O)c2ccc(C(=O)NC3CCCC3)cc2)CC1` to `c1ccc(Nc2c3c(nc4ncnn24)CCC3)cc1`, the “hERG current change (%, negative = inhibition) at 10uM” value falls from 15.9% to -54.5%.

First: Cc1cc(N(C)Cc2ccccc2)nc(-c2ccccc2)n1
Second: Cc1c(Cc2ccccc2)sc(NC(=O)/C=C/c2cccc3ccccc23)c1C(N)=O
The “hERG current change (%, negative = inhibition) at 10uM” value of the first is lower: -24.1% for the first, 20% for the second.

First: C#CCNc1c2c(nc3ncnn13)CC(C)CC2 (stereo not shown)
Second: C=CCNc1c2c(nc3ncnn13)CC(C)CC2 (stereo not shown)
The “hERG current change (%, negative = inhibition) at 10uM” value of the first is higher: -10.7% for the first, -14.8% for the second.

First: Clc1ccc(/C=N/Nc2nn[nH]n2)cc1
Second: COc1ccc(CNC(=O)C[C@H]2C(=O)N(c3ccccc3)C[C@@H]2Cc2ccccc2)cc1
The “hERG current change (%, negative = inhibition) at 10uM” value of the first is higher: 12.6% for the first, -49.4% for the second.

First: COc1ccc(CN2C[C@H](Cc3ccccc3)[C@@H](CC(=O)Nc3ccccc3)C2=O)cc1
Second: COc1ccc(CNC(=O)C[C@H]2C(=O)N(CCc3ccccc3)C[C@@H]2Cc2ccccc2)cc1
The “hERG current change (%, negative = inhibition) at 10uM” value of the first is higher: -10.5% for the first, -53% for the second.

In the case of `COc1ccc(CNC(=O)C[C@H]2C(=O)N(Cc3ccc(OC)cc3)C[C@@H]2Cc2ccccc2)cc1`, the “hERG current change (%, negative = inhibition) at 10uM” value is reported as -45.9%.
